# Results: PubChem BioAssay AID2315 (National Center for Advancing Translational Sciences (NCATS), 2010)
# About 27,000 (9.3%) of roughly 290,000 compounds were called active. What follows is part of a selection rich in actives, with near analogues and random picks from the rest. Values without a mark were called inactive. Cut-off read from the data, not from the text of the source: active = inhibition mostly above about 28% (no sharp cut-off); inactive = mostly below about 43%.
# Test: A qHTS for Small Molecule Inhibitors of Shiga Toxin; note: 0% is about no effect
# Details: Vero cells, Shiga toxin protein synthesis inhibition reporter; at 38.7 µM, active compounds read high
row,Structure (SMILES),inhibition
1,CC1C(=O)Nc2ccccc2N1C(=O)c1c(F)cccc1F (stereo unspecified),-5.2%
2,CCOc1ccc(CN2CCN(Cc3c[nH]c4ccccc34)CC2)cc1,-7.52%
3,O=S(=O)(/N=C(/Nc1ccccn1)c1ccccc1)c1ccc(Cl)cc1,14.8%
4,CCOC(=O)c1c(-c2ccccc2)oc2cc(Br)c(O)cc12,-8.35%
5,COCCCNC(=O)CN1C(=O)CSc2ccc(S(=O)(=O)N3CCOCC3)cc21,15.9%
6,Cn1c(CC(=O)Nc2ccccc2)nnc1SCC(=O)c1ccccc1,0.707%
7,O=C(O)C1CC=CC2CCN(C3CCCCC3)C(=O)C21 (stereo unspecified),-9.66%
8,COc1cc(/C=C2\CCCc3c2nc2ccccc2c3C(=O)O)cc(Cl)c1O,-3.8%
9,Cc1ccc(Nc2nnc(SCc3ccccc3)s2)cc1,78.2% (active)
10,O=C(Nc1ccc2c(c1)CCC2)c1ccc(Br)s1,112% (active)
11,CN(Cc1ccccc1)S(=O)(=O)c1nnc(NC(=O)c2ccccc2F)s1,-6.12%
12,Cc1ccccc1C(=O)NC(=S)NC1CC1,24.6%
13,COc1ccc(C(=O)N/N=C(\C)CC(=O)Nc2ccc(Cl)cn2)cc1,97.1% (active)
14,FC(F)(F)c1cnc(Oc2ccccc2-c2nnc(-c3ccc(Cl)cc3)o2)c(Cl)c1,5.98%
15,Cc1ccc(C(C(=O)NCC2CCCO2)N(C(=O)c2snc(C(N)=O)c2N)c2ccc(C(C)C)cc2)o1 (stereo unspecified),3.97%
16,Cc1cc(S(=O)(=O)c2cc3ccc(O)c(C)c3oc2=O)ccc1F,23.1%
17,Cc1cc(C)c(S(=O)(=O)Nc2c(C)n(C)n(-c3ccccc3)c2=O)cc1[N+](=O)[O-],-11.7%
18,COCCCNC(=O)C1CC(=O)N(CCc2ccc(F)cc2)C1 (stereo unspecified),-8.38%
19,Cc1ccc(C)c(OCCC(=O)OCC(=O)N2CCN(c3ccccc3)CC2)c1,-5.02%
20,COc1cccc(-c2nc(S(=O)(=O)c3ccccc3)c(N3CCOCC3)o2)c1,20.2%
21,O=C(Nc1cccc(Cl)c1)c1cc(S(=O)(=O)N2CCCCC2)c[nH]1,-7.57%
22,CC1CCN(S(=O)(=O)c2ccc3c(c2)n(C)c(=O)n3C)CC1,-5.36%
23,CC(C)=CCN1CCN(CCCc2ccccc2)CC1CCO (stereo unspecified),-4.24%
24,COC(=O)c1ccc2c(=O)n(CCN3CCOCC3)c(SCC(=O)Nc3cccc(OC)c3)nc2c1,-7.42%
25,Cc1ccc(C(=O)N/C(=C\c2cn(C)c3ccccc23)C(=O)N2CCN(C)CC2)cc1,-1.79%
26,Cc1cccc(C(=O)Nc2ccc(C(=O)/C=C/c3cccs3)cc2)c1,99.7% (active)
